{"source": "PubChem BioAssay (NCATS)", "note": "Results filed as inconclusive are left out. Activity calls are given as the source filed them. The call rests on the fitted dose curve; in most records, active means well fitted inhibition curve with a large enough effect; inconclusive means small, poorly fitted or top-dose-only effect; inactive means no such curve, though single readings can be large or run the other way. Potency means the concentration at half of the fitted maximal effect."}
{"test": "qHTS to identify inhibitors of the type 1 interferon - major histocompatibility complex class I in skeletal muscle: primary screen against the NCATS Mechanism Interrogation Plate v5.0 (MIPE) Libary (AID 1347411); further: nearly all actives have a fitted effect of over 65% in size;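 on activity change, negative = inhibition: plate controls were vehicle for no effect and reference inhibitor for full effect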", "details": "iHSKM cells + IFN-b, HiBiT-tagged MHC-I luminescence, 24 h; series mostly up to 45.8 µM; activity change, negative = inhibition: at the top concentration", "method_in_brief": "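HLA-B HiBit myoblasts, dexamethasone-free medium + 4 ng/ml IFN-b, 24 h compound, 11-pt 1:3 from 46 uM final. Readout: Nano-Glo HiBiT lytic luminescence after 10 min lysis, RT.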"}
{"smiles": "CC(C)NC(=O)N1CC[C@H](N=C2Nc3cc(F)ccc3N(CC(F)F)c3ccc(Cl)cc32)C1", "activity change, negative = inhibition": "-19.9% [at 8.44 µM] (inactive)"}
{"smiles": "CS(=O)(=O)Nc1cc2occ(NC=O)c(=O)c2cc1Oc1ccccc1", "activity change, negative = inhibition": "-24.7% (inactive)"}
{"smiles": "O=C(NCC(=O)N1CCCC1)Nc1ccc2cnccc2c1", "activity change, negative = inhibition": "-1.05% (inactive)"}
{"smiles": "COC(C)(C)CCn1nc(Nc2c(C)cccc2C)c2cnc(Nc3ccc(OCCN4CCCC4)c(F)c3)nc21", "Potency": "11.7 µM (active)"}
{"smiles": "O=C(Nc1ccc2[nH]nc(-c3ccncc3)c2c1)[C@@H]1CCN(CC(=O)N2CCN(c3ccc(-c4ncccn4)cc3)CC2)C1", "activity change, negative = inhibition": "-10.9% (inactive)"}
{"smiles": "CCCCNc1ncc(-c2ccc(CN3CCOCC3)cn2)c(NC2CCC(O)CC2)n1", "note": "(centres undefined)", "activity change, negative = inhibition": "-28.6% [at 15.5 µM] (inactive)"}
{"smiles": "COc1ccc(-c2cnc3c(-c4cccc5ncccc45)cnn3c2)cc1", "activity change, negative = inhibition": "-14.3% (inactive)"}
{"smiles": "CC(C)(CNC(=O)c1cccc(-c2noc(C(F)(F)F)n2)c1)c1coc(-c2ccccc2)n1", "activity change, negative = inhibition": "-17.4% (inactive)"}
{"smiles": "FC(F)(F)c1ccc(/C=C/c2nc(COc3ccc(CCCCn4ccnn4)cc3)co2)cc1", "activity change, negative = inhibition": "-19.1% (inactive)"}
{"smiles": "NC(=O)c1ccccc1Nc1ccnc(Nc2cccc(O)c2)n1", "Potency": "4.66 µM (active)"}
{"smiles": "CN1CCN(c2ccc(-c3cccc(CN4CCOCC4)c3)cc2NC(=O)c2c[nH]c(=O)cc2C(F)(F)F)CC1", "activity change, negative = inhibition": "42.4% (inactive)"}
{"smiles": "COc1cc(S(C)(=O)=O)ccc1Nc1nc2ccc(-c3ccc(NC(=O)[C@H](C)c4ccc(F)cc4)cc3)cn2n1", "activity change, negative = inhibition": "17.2% (inactive)"}
{"smiles": "Cc1cnc(-c2ccccc2C(C)C)nc1NCc1ccc(-n2ccnn2)cc1", "activity change, negative = inhibition": "-20.6% (inactive)"}
{"smiles": "CCOC(=O)[C@@]1(CCCCCCOc2ccc(Cl)cc2)CO1", "activity change, negative = inhibition": "-11.5% (inactive)"}
